In the library only some 11% were active in any assay of this set; here they are far more common.
PNC inhibitor = perinucleolar compartment assembly inhibition; PC3M PTB-GFP, PNC prevalence imaging, 16 h; stronger effect = lower value; activity change (PNC), negative = inhibition, % at 10 µM; 140,000 compounds, 3.1% hits; AID 2417;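 active = readout at or below -70, meaning at least 70% loss of cells showing the perinucleolar compartment, a nuclear body marking cancer cells; inconclusive = readout between -30 and a set limit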;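 note: plate controls were DMSO wells for no effect and camptothecin positive control wells for full effect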
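Read-out is percentage of cells bearing a perinucleolar compartment, from automated 20x imaging of fixed, Hoechst-stained PC3M PTB-GFP cells. Cells were seeded 4 h, then exposed 16 h to compound (23 nl of library stock) in duplicate plates.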
NPSR antag = antagonists of human neuropeptide S receptor cAMP signaling | Potency, µM (doses to about 38.3 µM), for inactives: at the top dose activity change, negative = inhibition, actives largely listed as inhibitors | Q6W5P4 | CHO-NPSR cells, cAMP TR-FRET, antagonist mode | 220,000 compounds, 1% hits; note: potency is the fitted concentration of half-maximal effect; nearly all actives have a fitted effect of over 50% in size
Target sequence (Q6W5P4 whole entry, looked up): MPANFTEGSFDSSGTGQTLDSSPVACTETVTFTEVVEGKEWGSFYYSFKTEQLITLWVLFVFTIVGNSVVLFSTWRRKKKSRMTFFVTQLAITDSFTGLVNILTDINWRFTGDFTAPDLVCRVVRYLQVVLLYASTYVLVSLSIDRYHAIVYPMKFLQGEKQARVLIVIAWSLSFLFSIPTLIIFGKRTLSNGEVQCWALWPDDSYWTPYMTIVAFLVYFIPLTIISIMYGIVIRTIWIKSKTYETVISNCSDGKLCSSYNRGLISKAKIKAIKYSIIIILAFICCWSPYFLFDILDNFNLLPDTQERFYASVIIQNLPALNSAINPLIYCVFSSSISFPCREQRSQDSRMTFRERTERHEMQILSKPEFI
IMPase cell inh = membrane-permeable compound that blocks inositol monophosphatase | P97697 | 120,000 tested, under 10 active | inhibition (IP1 accumulation), % at 46.1 µM | AID 901 | CHO-M1 cells, IP1 accumulation, HTRF TR-FRET ratio; active = well fitted curve in the direction sought with a large enough effect in the signal ratio, not every such curve was filed as active; inconclusive = small, poorly fitted or top-dose-only effect, or a change in a side signal; inactive = no such curve, though single readings can be large or run the other way; the % refers to the signal ratio;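 note: cells stimulated with carbachol in lithium chloride buffer; plate controls were DMSO basal wells for no effect and reference inhibitor wells for full effect; higher means more IMPase inhibition seen as more IP1 and lower FRET ratio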
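In this qHTS, compounds (final up to 46 uM) act on CHO-M1 cells that are then activated through the M1 receptor with carbachol, in pH 7.4 buffer containing 50 mM LiCl, for 30 min. IP1 accumulation is quantified by the IP-One immunoassay.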
ALDH1A1 inh = ALDH1A1 (human) enzyme inhibition; P00352; Purified ALDH1A1, NADH fluorescence, propionaldehyde substrate; Potency, µM (series often up to 75.3 µM), for the others: top-dose activity, negative = inhibition, most hits filed as inhibitors; 220,000 compounds, 7.3% hits; AID 1030; active = well fitted inhibition curve with a large enough effect, not every such curve was filed as active; inconclusive = small, poorly fitted or top-dose-only effect, or another doubt; inactive = no such curve, though single readings can be large or run the other way;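 note: potency is the fitted concentration of half-maximal effect; plate controls were no enzyme wells and a reference inhibitor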
HPGD block = HPGD (human) dehydrogenase inhibition | purified HPGD, NADH fluorescence kinetic, PGE2 substrate | Potency, µM, without a hit: at the top dose activity change, negative = inhibition, actives largely listed as inhibitors | 150,000 compounds, 4.3% hits | AID 894; active = well fitted inhibition curve with a large enough effect, not every such curve was filed as active; inconclusive = small, poorly fitted or top-dose-only effect, or another doubt; inactive = no such curve, though single readings can be large or run the other way; note: potency is the fitted concentration of half-maximal effect
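NADH formation kinetics: reaction with 30 uM PGE2 and 1 mM NAD+ (final), 20 nM enzyme, Tris-HCl pH 8 with Tween 20, after 15 min compound preincubation at room temperature. Fluorescence change, last versus first of five reads.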
IMPase Li cell = IMPase inhibition in cells with lithium potentiation; CHO-M1 cells, IP1 TR-FRET (IP-One), carbachol + lithium; AID 1457; 210,000 compounds, 0.35% hits; Potency, µM (titrated, usually from 59.4 µM), inactives show top-dose activity, negative = IMPase inhibition, actives largely listed as inhibitors;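 note: IP1 builds up when IMPase is blocked and the TR-FRET signal falls; potency is the fitted concentration of half-maximal effect; plate controls were basal vehicle for no effect and high inhibitor control for full effect; nearly all actives have a fitted effect of over 50% in size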
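Test compounds were applied to CHO-M1 cells previously cultured for 16–30 h at 2000 per well. A small lithium amount accompanied them; after 30 min at 37C, IP1 was quantified by TR-FRET.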
* = called active by the depositor; ? = inconclusive; . = not tested or not shown; [ ] = remark or other dose. Unless noted, calls come from the whole dose curve; as a rule, active = well fitted curve in the direction sought with a large enough effect; inconclusive = small, poorly fitted or top-dose-only effect, or another doubt; inactive = no such curve, though single readings can be large; an effect the other way counts as inactive or inconclusive. Unless noted, % is set by controls: 0 for no effect and ±100 for the full control effect.

SMILES	PNC inhibitor	NPSR antag	IMPase cell inh	ALDH1A1 inh	HPGD block	IMPase Li cell
CCCN1C(=O)C(O)(CC(=O)c2cccc(OC)c2)c2ccccc21 (stereo not given)	-2	-26%[46.1 µM]	7	4.5µM*	-23%	51%[38.3 µM]
CCc1cc(C(=O)N=Nc2c(O)[nH]c3ccc([N+](=O)[O-])cc23)c2ccccc2n1	32	-15%	.	-7%	-15%	1%
O=C(c1cccs1)N(Cc1ccco1)Cc1cc2ccccc2[nH]c1=O	-117*	0%[7.67 µM]	6	?	-14%	18%[38.3 µM]
Oc1cccc(/C=N/N(Cc2ccccc2)c2ccccc2)c1	.	-24%	.	-13%	.	14%
COc1ccc(CNC(=O)c2ccccc2[N+](=O)[O-])cc1	59	6%[46.1 µM]	6	11%	11µM*	15%[38.3 µM]
CCC(c1nnnn1Cc1ccccc1)N(Cc1ccco1)Cc1cc2cc(OC)ccc2[nH]c1=O (stereo not given)	-7	?	-18	?	-23%	12%[38.3 µM]
CCC(C)c1ccc(Nc2ncccc2C#N)cc1 (stereo not given)	51	-15%[46.1 µM]	4	?	18µM*	-1%[38.3 µM]
COc1ccc(CNC(=O)CSc2ccsc2[N+](=O)[O-])cc1	.	-2%	.	14µM*	.	4%
CC(C)(C)c1ccc(S(=O)(=O)Nc2cccnc2)cc1	24	-12%[46.1 µM]	10	?	-10%	14%[38.3 µM]
CC(C)c1ccccc1OCCCCCNCCO	-6	8%[46.1 µM]	-2	18µM*	-22%	16%[38.3 µM]
COc1ccc(C2c3sc(=O)[nH]c3SC3C4CCC(C4)C23)cc1 (stereo not given)	-30	-15%[46.1 µM]	3	22µM*	?	18%
Cc1cc(C)c(S(=O)(=O)/N=C2/C=C(Sc3ncn[nH]3)C(=O)c3ccccc32)cc1C	?	?	.	1.8µM*	0.89µM*	40%
CN(C)c1ncc2nc(-c3ccccc3)c(=O)n(C[C@H]3CCCO3)c2n1	.	.	.	?	.	0%
C/C(=C\c1ccc(Cl)cc1)C(C)(C)C(=O)O	.	.	.	-11%[13.5 µM]	-7%	-3%
O=C(Cc1ccccc1)N1CCN=C1SCc1ccc([N+](=O)[O-])cc1	-90*	-3%[46.1 µM]	-1	-4%	.	.
O=C1OC2(CCCCC2)OC(=O)C1=CNc1ccc2c(c1)OCO2	17	-16%[46.1 µM]	-6	0.89µM*	-14%	2%[38.3 µM]
CC(C)CC(=O)Nc1c2c(nn1-c1ccc(F)cc1)CSC2	52	1%	.	-8%	3%	6%
CCNC(=S)N/N=C/c1cccs1	-6	?	?	-9%	-10%	43%[38.3 µM]
COc1ccc(OC)c(C(C)NC(=O)Nc2cccc(C(C)=O)c2)c1 (stereo not given)	.	-2%	.	11µM*	.	14%
CSc1ccccc1NC(=O)CSCc1ccc(C)cc1	25	-20%[46.1 µM]	6	-16%	16µM*	20%[38.3 µM]
CC#C[C@@]1(O)CC[C@H]2[C@@H]3CCC4=CC(=O)CCC4=C3[C@H](c3ccc(N(C)C)cc3)C[C@]21C	.	.	5[20.6 µM]	7%[20.9 µM]	5%	17%
CCCCCCSc1nnc2[nH]c(=O)cc(N)n12	13	6%	.	3%	11µM*	4%
COc1ccc(N)cc1C#N	24	9%[46.1 µM]	2	?	-14%	3%[38.3 µM]
Cc1cc(SCC(=O)OCC(=O)c2c(N)n(C)c(=O)n(C)c2=O)c(C)cc1Br	.	-7%	.	-10%	.	-6%
Cc1oc2cc(OC(=O)c3ccco3)ccc2c(=O)c1-c1nc2ccccc2n1C	-93*	5%	.	?	-25%	-2%
SMILES	PNC inhibitor	NPSR antag	IMPase cell inh	ALDH1A1 inh	HPGD block	IMPase Li cell
CC(=O)Oc1ccc(Cl)cc1/C=C/c1cc(OC(C)=O)c2ccccc2n1	?	?	.	?	?	-20%
Cn1nnc2cc(C(=O)N3CCC(c4ccccc4)C3)ccc21 (stereo not given)	?	-5%[46.1 µM]	1	5%	-2%	27%[38.3 µM]
Cc1cccn2c(=O)c3cc(C(=O)NCC4CCCO4)c(=N)n(CCN4CCOCC4)c3nc12 (stereo not given)	?	8%[46.1 µM]	6	?	?	38%[38.3 µM]
CCOC(=O)c1sc(=S)n(-c2ccccc2OC)c1N	35	-4%[46.1 µM]	1	3.2µM*	?	21%[38.3 µM]
COc1ccc(N2CCSC2C(=O)NN)cc1 (stereo not given)	15	9%	-3	3.2µM*	-15%	4%
CCC(CC)NC(=O)c1cc([N+](=O)[O-])ccc1N1CCOCC1	1	7%[46.1 µM]	1	?	.	.

Screens (PubChem BioAssay)
